Most compounds without a hit are left out; they make up all but 3.5% or so of the library.
rCAG RNA binder = molecules binding r(CAG) RNA repeats; 370,000 tested, 1.3% active; AID 651821; r(CAG) RNA repeat, TO-PRO-1 dye displacement fluorescence; inhibition, % at 3 µM;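 active = inhibition above the plate cutoff, the mean of all test compounds on that plate plus 3 SD, cut at about 35% in these data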;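 note: higher means more dye released from RNA so lower well fluorescence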
LEDGF integ inh = blocks HIV-1 LEDGF/p75-dependent DNA integration. TR-FRET IN-LEDGF/p75 DNA integration, Eu/Cy5. inhibition, % at 3.7 µM. 370,000 tested, 0.64% active;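 active = inhibition above the screen-wide mean plus 3 SD, cut at about 13% in these data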;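 note: signal is the Cy5 over europium emission ratio at 671 and 618 nm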
PG9 binder = PG9 antibody binding by small molecule | TR-FRET gp120-PG9 antibody binding | inhibition, % at 6.7 µM | 360,000 tested, 0.43% active; in the data active = inhibition above about 8.5%
DNMT1 block = DNMT1 (human) enzyme inhibition; P26358; DNMT1 molecular beacon, Hinp1I cleavage, fluorescence; inhibition (reported as % activation of signal), % at 10 µM; 360,000 tested, 0.83% active; AID 588458; in the data active = inhibition above about 50%
MBD2 DNA inh = inhibitors of human MBD2 binding to methylated oligonucleotide; Q9UBB5; TR-FRET; inhibition, % at 4.4 µM; 370,000 tested, 0.31% active; AID 686964; in the data active = inhibition above about 13%
Target sequence (Q9UBB5 whole entry, looked up): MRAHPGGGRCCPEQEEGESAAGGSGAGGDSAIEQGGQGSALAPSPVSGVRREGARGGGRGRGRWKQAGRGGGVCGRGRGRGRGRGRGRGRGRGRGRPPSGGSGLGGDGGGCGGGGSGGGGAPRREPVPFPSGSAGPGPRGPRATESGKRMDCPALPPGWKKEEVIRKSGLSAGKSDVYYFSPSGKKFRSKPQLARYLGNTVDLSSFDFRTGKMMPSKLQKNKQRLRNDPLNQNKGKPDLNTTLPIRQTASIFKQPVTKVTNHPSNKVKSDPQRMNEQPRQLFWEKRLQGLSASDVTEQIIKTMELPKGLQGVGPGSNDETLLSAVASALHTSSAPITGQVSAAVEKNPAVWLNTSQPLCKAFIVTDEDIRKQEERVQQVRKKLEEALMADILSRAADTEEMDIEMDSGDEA
UHRF1 binding = blocks human UHRF1 binding to methylated DNA; 370,000 tested, 0.75% active; inhibition, % at 4.4 µM; UHRF1 binding to methylated oligo, TR-FRET; Q96T88; in the data active = inhibition above about 21%;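 note: UHRF1 SRA domain binding a hemimethylated CpG hairpin DNA probe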
A number is an active result; . = inactive; / = no result given; + = active, no number.

SMILES	rCAG RNA binder	LEDGF integ inh	PG9 binder	DNMT1 block	MBD2 DNA inh	UHRF1 binding
CC(NC(=O)Cn1ncc(Cl)c(Cl)c1=O)C12CC3CC(CC(C3)C1)C2 (stereo not given)	/	/	/	59	/	/
COC(=O)C1CCC(=S)N1C(=O)c1ccccc1 (stereo not given)	.	.	.	.	.	27
O=C(Cc1ccccc1[N+](=O)[O-])NCC(=O)c1ccc2c(c1)OCO2	.	.	.	.	.	.
COc1ccccc1Sc1nc(-c2ccccc2)ncc1OC	.	.	.	.	.	48
CCSc1nnc(NC(=O)c2ccccc2C)s1	.	.	.	.	.	23.8
NC(=O)c1cc[n+](CC2=C(C(=O)O)N3C(=O)[C@@H](NC(=O)C(c4ccccc4)S(=O)(=O)[O-])[C@H]3SC2)cc1 (stereo not given in full)	/	/	/	98	/	/
COc1ccc(-n2c(SCC(=O)Nc3ccc(C(=O)O)cc3)nnc2-c2cccs2)cc1	.	.	.	.	.	.
c1ccc(CNc2nc(NCCc3ccncc3)c3sccc3n2)cc1	.	.	.	.	.	.
O=C(CCc1ccccc1)N[C@H]1[C@H](OC(=O)c2ccco2)CCC[C@]12C(=O)N(Cc1ccccc1)c1ccccc12	.	.	/	/	.	.
Fc1ccc(Cn2ccc3ccc(-c4ccc5ccn(Cc6ccccc6)c5c4)cc32)cc1	.	.	/	/	.	.
CCN(CC(=O)Nc1cc(Cl)ccc1C)C(=O)c1nc2nc(C)cc(C)n2n1	.	.	.	.	.	.
Cc1cccc(C)c1OCc1cc(C(=O)NCC2CC2)no1	.	.	.	.	.	.
CCCN(C(=O)CSc1nnnn1C)C1CCS(=O)(=O)C1 (stereo not given)	.	.	.	.	.	21.9
COc1ccc(/C=N/N2C(=O)CSC2=S)cc1	.	.	.	.	.	63
O=C(CCCN1C(=O)/C(=C\c2cccs2)SC1=S)Nc1cc([N+](=O)[O-])ccc1O	.	.	.	.	.	.
O=C(Nc1ccc2c(c1)OCO2)C1Cc2c(-c3ccccc3Oc3ccccc3)ccnc2O1 (stereo not given)	.	.	.	.	.	.
Cc1ccc(NC2=C/C(=N/S(=O)(=O)c3cccs3)c3ccccc3C2=O)cc1C	.	.	.	.	.	.
COC(=O)[C@]12CCCCC=C1N(CCC1=CCCCC1)C(=O)[C@H](CC(=O)NCc1cccc3ccccc13)C2	.	.	.	/	.	21
O=S(=O)(O)c1cc(O)c2c(O)c(N=Nc3cc(Cl)ccc3O)c(S(=O)(=O)O)cc2c1	/	/	/	84.8	/	/
O=C(c1ccccc1)c1ccc2nc(-c3ccc(NC(=O)c4ccccc4F)cc3)[nH]c2c1	.	.	.	.	.	.
CCN(CC)CCOC(=O)c1ccc(N/C=C(/C#N)c2nc(-c3cc4ccccc4oc3=O)cs2)cc1	.	.	.	50	.	.
COc1ccc(CCN2CCCC(CN(C)Cc3cc(Cl)c(O)c(OC)c3)C2)cc1 (stereo not given)	.	.	.	.	.	53.7
O=C1CC(Cc2ccccc2)C(=O)N1CCc1ccc2c(c1)OCO2 (stereo not given)	.	.	.	.	.	.
Nc1nc(SCc2ccc(Br)cc2)[nH]c(=O)c1-c1ccccc1	.	.	.	.	.	29
N#C/C(=C\c1ccc(O)cc1)C(=O)N1CCCC1	.	.	.	.	.	21
SMILES	rCAG RNA binder	LEDGF integ inh	PG9 binder	DNMT1 block	MBD2 DNA inh	UHRF1 binding
COC(=O)c1cn(-c2ccc(-c3noc4c3C(=O)N(CC(=O)N3CCOCC3)CC4)cc2)nn1	.	.	/	/	.	.
CC1CCCN(C(=O)Cn2nnc(-c3ccc([N+](=O)[O-])cc3)n2)C1 (stereo not given)	.	.	.	.	.	29
Cc1nn(C)c(C)c1/C=C/C(=O)O	.	.	.	.	.	39
COc1cc(C2C(C#N)=C(N)OC3=C2C(=O)CCC3)c([N+](=O)[O-])cc1OC (stereo not given)	.	13.4	.	.	.	.
c1ccc(COc2ccc(OCCCNC3CCCC3)cc2)cc1	.	.	.	.	.	30.6
NC(=O)CC(NC(=O)Cc1ccc(Br)cc1)c1ccc(NCCc2ccccc2F)c([N+](=O)[O-])c1 (stereo not given)	.	.	.	.	.	.
CCN(C)c1nc(C)nc2c1nnn2Cc1ccccc1	.	.	/	/	.	.
CCN(CC)c1ccc(C(=O)O)cc1	.	.	.	.	.	.
Cc1sc(NC(=O)CSc2n[nH]c(N)n2)c(C#N)c1C	50	.	.	.	.	.
CC1(C)OC(=O)C2=C(C[C@@H](CCOCc3ccccc3)O[C@@H]2c2ccc(F)cc2)O1	.	.	.	/	.	.
CCC(=O)N(CCC(Cc1ccccc1)c1ccco1)Cc1ccco1 (stereo not given)	.	.	.	.	.	.
CCOc1ccc(-n2c(SCC(=O)c3ccccc3Cl)nnc2-c2ccncc2)cc1	.	.	/	/	.	.
Cc1ccc(S(=O)(=O)NNC(=O)c2sc(NS(=O)(=O)c3ccccc3)nc2C)cc1	.	.	.	.	.	.
Cc1ccc(-n2c(SCC(=O)NN=Cc3ccc(-c4ccccc4)cc3)nnc2-c2ccccc2)cc1	.	.	/	/	.	.
CC1(C(=O)N2CCCCC2)CCN1C(=O)Cc1ccc(-c2ccccc2)cc1 (stereo not given)	.	.	.	.	.	.
CCOC(=O)/C=C(\C)Sc1cc(O)c2ccccc2c1O	.	29	.	.	.	.
COc1cc(/C=C2\SC(=Nc3ccccc3)N(CCc3c[nH]c4ccccc34)C2=O)ccc1OC(C)C(=O)O (stereo not given)	.	.	.	.	.	.
CCCNC(=O)Nc1nc(C(N)c2ccc(OC)cc2)cs1 (stereo not given)	.	.	.	.	.	.
COC(=O)c1cc(NC(=O)CN2C(=O)CSC2=O)ccc1Cl	.	.	.	.	.	23
O=C(COc1ccccc1F)NCc1nc2ccccc2[nH]1	.	.	.	.	.	22
CC(C)CCNC(=O)C1(C)CCN1Cc1ccc2ccccc2c1 (stereo not given)	.	.	.	.	.	34
O=c1c2ccccc2sc2nc(CCl)nn12	.	.	.	.	.	.
O=C(CCSc1ccccc1)Nc1ccccc1Br	.	.	.	.	.	26
CCCC(=O)C1=C(O)C(C(=O)OC)C(C)(C)CC1=N (stereo not given)	.	.	.	.	.	21
C[C@@H]1CN([C@H](C)CO)S(=O)(=O)c2ccc(Br)cc2O[C@H]1CN(C)C(=O)Nc1ccccc1	.	.	.	.	.	21

Compound activity (PubChem)
